# In PubChem BioAssay (NCATS):
# “And” between values parts separate entries of the source, which are not always exact repeats. Equal entries are not always repeated. Inconclusive results are not listed. More than one record can exist for a structure, and the calls need not agree. The source made the active and inactive calls. Unless noted, calls come from the whole dose curve; as a rule, active = well fitted curve in the direction sought with a large enough effect; inconclusive = small, poorly fitted or top-dose-only effect, or another doubt; inactive = no such curve, though single readings can be large; an effect the other way counts as inactive or inconclusive.
# Tests used:
# [1] = qHTS assay for small molecule agonists of the antioxidant response element (ARE) signaling pathway (AID 651741; active = well fitted activation curve with a large enough effect in the signal ratio; the % refers to the signal ratio; note: potency is the fitted concentration of half-maximal effect; for activation: % of control where 0% means no effect)
# Procedure, shortened: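 HepG2 ARE-bla cells plated at 2,000 cells/well and incubated 5 h at 37 C/5% CO2 received 23 nL compound in DMSO. After 16 h at 37 C, LiveBLAzer B/G FRET substrate was applied for 2 h at room temperature and fluorescence read.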
# [2] = qHTS assay for small molecule activators of the p53 signaling pathway (AID 651743; active = well fitted activation curve with a large enough effect in the signal ratio, not every such curve was filed as active; the % refers to the signal ratio; note: potency is the fitted concentration of half-maximal effect; for activation: % of control where 0% means no effect); conditions: HCT-116 p53RE-bla, beta-lactamase FRET ratio, 16 h; activation: stronger effect = higher value
# Procedure, shortened: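 HCT-116 p53RE-bla, 4,000 cells/well; 5 h settle; cpd/DMSO 16 h, 37 C; LiveBLAzer B/G 2 h RT; fluorescence intensity.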
# [3] = qHTS assay for small molecule activators of the nuclear factor-kappa B (NF-kB) signaling pathway (AID 651749; active = well fitted activation curve with a large enough effect in the signal ratio; the % refers to the signal ratio; note: % of control where 0% means no effect); conditions: NF-kB-bla ME-180 cells, beta-lactamase FRET ratio, 16 h; stronger effect = higher value
# Procedure, shortened: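 Incubation lasted 16 hr at 37C in 5% CO2 after 23 nL compound addition to ME-180 NF-kB-bla cells. Activation appears as beta-lactamase-mediated FRET loss.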
# [4] = qHTS assay for small molecule disruptors of the mitochondrial membrane potential - 1 hr assay (AID 651754; calls by dose curve; note: nearly all actives have a fitted effect of over 35% in size; note: potency is the fitted concentration of half-maximal effect)
# Procedure, shortened: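 HepG2 cells, attached overnight at 37C, were exposed to compound or DMSO vehicle for 1 hr at 37C, 5% CO2, then stained with Mito-MPS dye for 30 min. Red aggregate versus green monomer fluorescence reports membrane potential.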
# [5] = qHTS assay for small molecule disruptors of the mitochondrial membrane potential - 5 hr assay (AID 651755; calls by dose curve; note: nearly all actives have a fitted effect of over 40% in size; note: potency is the fitted concentration of half-maximal effect)
# Procedure, shortened: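 HepG2 cells (2,000/well), attached overnight, exposed to compound 5 hr at 37C, then Mito-MPS dye 30 min. Fluorescence read for monomers (490/535 nm) and aggregates (540/590 nm).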
# [6] = target: Tumor necrosis factor (Homo sapiens) (UniProt P01375); assay: qHTS assay to identify small molecules that stimulate Tumor Necrosis Factor-alpha (TNF-alpha) secretion (AID 651757; active = well fitted curve in the direction sought with a large enough effect in the signal ratio; the % refers to the signal ratio; note: 0% is about no effect)
# Procedure, shortened: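 THP-1 cells were exposed to compounds for 17 hrs at 37 C, after which secreted TNF-alpha was measured by homogeneous HTRF (TR-FRET) using cryptate- and XL665-labeled anti-TNF-alpha antibodies, read after 3 hr at room temperature.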
# [7] = qHTS assay to identify small molecules that stimulate interleukin-8 (IL-8) secretion (AID 651758; active = well fitted activation curve with a large enough effect in the signal ratio; the % refers to the signal ratio; note: 0% is about no effect)
# Procedure, shortened: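 THP-1 cells (2000/well) exposed to compound 16 h at 37 C; secreted IL-8 then detected by HTRF with cryptate- and XL665-labelled anti-IL-8 antibody pair after 1-3 h at room temperature.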
# [8] = Cell Proliferation Assay against the HBL1 Cell Line (AID 651646); conditions: HBL1 DLBCL cells; at 46.1 µM (top of the series) unless noted;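 note: cells exposed to compound for 48 h before reading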
# Procedure, shortened: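 HBL1 ABC DLBCL cells, 500/well in RPMI with 5% FBS, treated for 48 h at 37C. Viability read by CellTiter-Glo luminescence, normalized to DMSO as 100% and 9.2 uM bortezomib as 0%.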
# [9] = Cell Proliferation Assay against the TMD8 Cell Line (Caspase readout at 8 hrs) (AID 651713); note: potency is the fitted concentration of half-maximal effect
# Procedure, shortened: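 TMD8 cells (500/well) in phenol red-free RPMI with 5% FBS were treated with compounds for 8 h at 37C, 5% CO2. Caspase-Glo 3/7 luminescence was read after 15 min at room temperature and normalised to DMSO (0%) and 9.2 uM bortezomib (100%).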
# [10] = Cell Proliferation Assay against the TMD8 Cell Line (Caspase readout at 16 hrs) (AID 651712); note: potency is the fitted concentration of half-maximal effect
# Procedure, shortened: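 TMD8 cells in RPMI with 5% FBS were treated with compound for 16 h at 37 C, then caspase 3/7 activation was read by Caspase-Glo luminescence. Percent activity was scaled to DMSO (0%) and 9.2 uM bortezomib final (100%).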
# Chain of Tumor necrosis factor (Homo sapiens) (P01375 whole entry, looked up): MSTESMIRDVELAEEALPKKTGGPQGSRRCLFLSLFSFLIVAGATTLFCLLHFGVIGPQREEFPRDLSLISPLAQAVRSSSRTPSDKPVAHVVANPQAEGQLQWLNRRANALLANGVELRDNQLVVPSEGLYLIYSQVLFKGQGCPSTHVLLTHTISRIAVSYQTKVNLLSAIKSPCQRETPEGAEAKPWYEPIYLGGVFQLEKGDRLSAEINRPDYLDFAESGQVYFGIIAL
compound,measurement,setting,value
CN(C)NC(=O)CCC(=O)O,Potency,[1],inactive
same,activation,[2],0.825% (inactive) and -3.72% (inactive)
same,activation,[3],0.502% (inactive) and -0.298% (inactive)
same,Potency,[4],inactive
same,Potency,[5],inactive
same,outcome,[6],inactive
CCCCOC(=O)c1ccccc1C(=O)OCc1ccccc1,Potency,[1],inactive
same,activation,[2],1.28% (inactive) and 1.63% (inactive)
same,activation,[3],-1.25% (inactive) and 0.0084% (inactive)
same,Potency,[5],inactive
same,outcome,[6],inactive
same,outcome,[7],inactive
CC(C)(C)C(O)C(Oc1ccc(Cl)cc1)n1cncn1 (stereo unspecified),Potency,[1],inactive
same,activation,[2],-1.72% (inactive)
same,activation,[3],-0.211% (inactive)
Nc1nc(-c2nn(Cc3ccccc3F)c3ncccc23)nc(N)c1N1CCOCC1,"viability, percent of control",[8],114%
CO/C=C(/C(=O)OC)c1ccccc1Oc1cc(Oc2ccccc2C#N)ncn1,Potency,[1],13.7 µM (active)
same,activation,[2],25% (inactive)
CCCCCC[C@H]1C(=O)O[C@H](C)[C@H](NC(=O)c2cccc(NC=O)c2O)C(=O)O[C@@H](C)[C@@H]1OC(=O)CC(C)C,Potency,[1],4.33 µM (active)
same,Potency,[2],0.02 µM (active)
same,activation,[3],2.55% (inactive)
Nc1ccc(N=Nc2ccccc2)cc1,Potency,[1],27.3 µM (active)
same,activation,[2],-2.42% (inactive)
COC(C)(C)CCCC(C)C/C=C/C(C)=C/C(=O)OC(C)C (stereo unspecified),Potency,[1],48.6 µM (active) and 66.8 µM (active)
same,activation,[2],-4.75% (inactive) and -1.61% (inactive)
same,activation,[3],-3.22% (inactive) and 0.402% (inactive)
same,Potency,[4],inactive
same,Potency,[5],inactive
same,outcome,[6],inactive
CS(=O)(=O)c1ccc(C(=O)C2C(=O)CCCC2=O)c([N+](=O)[O-])c1,Potency,[1],54.5 µM (active)
same,activation,[2],-1.94% (inactive)
same,activation,[3],-0.467% (inactive)
O=S(=O)(O)C(F)(F)C(F)(F)C(F)(F)C(F)(F)C(F)(F)C(F)(F)C(F)(F)C(F)(F)F,Potency,[1],inactive
same,activation,[2],-2.58% (inactive) and 0.715% (inactive)
O=C(Oc1ccc([N+](=O)[O-])cc1)N1CCC(C(O)(c2ccc3c(c2)OCO3)c2ccc3c(c2)OCO3)CC1,"viability, percent of control",[8],72%
same,Potency,[9],inactive
O=C(O)COc1ccccc1,Potency,[1],inactive
same,activation,[2],-8.89% (inactive)
same,activation,[3],-0.0582% (inactive)
same,outcome,[6],inactive
same,outcome,[7],inactive
COc1cc2c(cc1O)CC[C@@H]1[C@@H]2CC[C@]2(C)[C@@H](O)CC[C@@H]12,"viability, percent of control",[8],37.3%
[Cl][In]([Cl])[Cl],Potency,[1],29.8 µM (active)
COc1ccc2c(c[n+](C)c3c4cc5c(cc4ccc23)OCO5)c1OC,"viability, percent of control",[8],4.88%
same,Potency,[9],2.96 µM (active)
O=[N+]([O-])c1cc([N+](=O)[O-])c2ccccc2c1,Potency,[1],5.96 µM (active)
same,activation,[2],-0.898% (inactive)
same,activation,[3],-0.323% (inactive)
same,Potency,[4],33.5 µM (active)
same,outcome,[6],inactive
Cc1c(C(=O)Nc2cccc(C(F)(F)F)c2)cc(-c2ccccc2)n1CCCN1CCOCC1,"viability, percent of control",[8],18.7%
CC1CC(C)C(=O)C(C(O)CC2CC(=O)NC(=O)C2)C1 (stereo unspecified),"viability, percent of control",[8],43.6% [at 92.2 µM]
same,Potency,[10],1.91 µM (active)
same,Potency,[9],17.1 µM (active)
O=[N+]([O-])/N=C1\NCCN1Cc1ccc(Cl)nc1,Potency,[1],inactive
CC(=O)Nc1ccc(OC[C@](C)(O)C(=O)Nc2ccc([N+](=O)[O-])c(C(F)(F)F)c2)cc1,"viability, percent of control",[8],96.7%
same,Potency,[10],inactive
same,Potency,[9],inactive
Cc1nc(-c2ccc(-c3ccc(C(=O)N4CCc5cc6c(cc54)C4(CCN(C)CC4)CO6)cc3)c(C)c2)no1,"viability, percent of control",[8],1.18%
C=CCON=C(C[C@H]1O[C@@H]2O[C@]3(C)CC[C@@H]4[C@H](C)CC[C@@H]([C@H]1C)[C@@]24OO3)[C@H]1O[C@@H]2O[C@]3(C)CC[C@H]4[C@H](C)CC[C@@H]([C@@H]1C)[C@@]24OO3,"viability, percent of control",[8],30.4%
same,Potency,[10],0.0833 µM (active)
same,Potency,[9],inactive
O=S(=O)(O)C(F)(F)C(F)(F)C(F)(F)C(F)(F)F,Potency,[1],30.6 µM (active) and inactive
same,activation,[2],-0.542% (inactive) and -4.63% (inactive)
same,activation,[3],-0.249% (inactive) and 0.21% (inactive)
Cc1ccccc1-n1c(Cn2cnc3c(N)ncnc32)nc2cccc(C)c2c1=O,"viability, percent of control",[8],62.6%
CCCCC(CC)COC(=O)c1ccccc1C(=O)O (stereo unspecified),Potency,[1],54.5 µM (active)
ClC1=C(Cl)[C@]2(Cl)[C@@H]3[C@@H]4C[C@@H]([C@H]5O[C@@H]45)[C@@H]3[C@@]1(Cl)C2(Cl)Cl,Potency,[1],54.5 µM (active)
same,activation,[2],-1.42% (inactive)
same,activation,[3],5.88% (inactive)
CC(C)[C@]12O[C@H]1[C@@H]1O[C@]13[C@]1(O[C@H]1C[C@H]1C4=C(CC[C@@]13C)C(=O)OC4)[C@@H]2O,"viability, percent of control",[8],35%
same,Potency,[10],0.0132 µM (active)
same,Potency,[9],0.132 µM (active)
CC(C)(C)c1[nH]cnc1C=c1[nH]c(=O)c(=Cc2ccccc2)[nH]c1=O,Potency,[10],0.0235 µM (active)
same,Potency,[9],0.059 µM (active)
COc1nn(CSP(=S)(OC)OC)c(=O)s1,Potency,[1],inactive
same,activation,[2],0.0507% (inactive)
same,activation,[3],-0.901% (inactive)
c1cc(-c2cnn3cc(-c4ccc(OCCN5CCCCC5)cc4)cnc23)ccn1,Potency,[9],23.5 µM (active)
COc1ccc(C(c2ccc(OC)cc2)C(Cl)(Cl)Cl)cc1,Potency,[1],33.5 µM (active) and 61.1 µM (active)
same,activation,[2],2.38% (inactive) and 0.818% (inactive)
same,activation,[3],1.06% (inactive) and 0.442% (inactive) and 3.56% (inactive)
same,Potency,[4],23.7 µM (active) and 37.6 µM (active)
same,Potency,[5],37.6 µM (active)
same,outcome,[6],inactive
same,outcome,[7],inactive
